The structures appear in SMILES notation. Values joined by “and” are separate entries in the source; they are usually repeats but may differ in a detail not shown here. Equal entries are not always repeated. Records with an inconclusive call do not appear. The source holds several records for some structures; these can differ, active in one and inactive in another. Active and inactive are the calls of the source. Rule for the calls, unless noted: active = hit-call score of the fitted dose curve at least 0.9, where 1 is the maximum; inactive = score below 0.9.

System in one assay: not listed separately
As to the kind of experiment: CCTE_Shafer_MEA_dev_per_network_spike_spike_number_mean: CCTE's Neural Network Formation Assay for Mean Number of Spikes in a Network Spike, Shafer Lab (AID 2284053).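 For AC50: fitted as decrease in spikes per network spike relative to DMSO.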 A digest of the protocol:
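First, rat cortical cells (1.5 x 10^5/well) were seeded onto MEA wells; second, dosing began at plating and was refreshed on DIV 5 and 9; finally, network-spike spike counts across DIV 5–12 were summarized as AUC.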
As for `CSC(=O)c1cccc2nnsc12`, the molecule was called inactive.

On to `S=C(S)NCCNC(=S)S.[Mn+2].[S-]C([S-])=NCCN=C([S-])[S-].[Zn+2]`, for which the molecule was classed as inactive.

With `Cc1nn(C)c(Oc2ccccc2)c1C=NOCc1ccc(C(=O)OC(C)(C)C)cc1`, the AC50 is 0.00249 µM (active).

For `C#CCOC(=O)[C@@H](C)Oc1ccc(Oc2ncc(Cl)cc2F)cc1`, the result was inactive.

`O=C(O)c1ccccc1`: the molecule was called inactive.

Regarding `Oc1ccc(C(c2ccc(O)cc2)C(Cl)(Cl)Cl)cc1`, the AC50 was 3.73 µM (active).

With `CCN(CC)C(=O)c1cccc(C)c1`, the result was inactive.

On to `COCCO`, for which the call was inactive.

For the molecule `OB(O)O`, the molecule was called inactive.

As to `CC1(C)C(C=C(Cl)Cl)C1C(=O)OCc1cccc(Oc2ccccc2)c1` (stereo not given), the AC50 is 17.3 µM (active) and 10.1 µM (active).

Consider `CCCCC(CC)CN1C(=O)C2C3C=CC(C3)C2C1=O` (stereo not given), for which the call was inactive.

`CCCCOCCOCCOCc1cc2c(cc1CCC)OCO2`: the result was inactive.

With `CCCN(CCC)C(=O)SCC`, the result was inactive.

Turning to `CC(C)(c1ccc(O)cc1)c1ccc(O)cc1`, the AC50 was 15 µM (active) and the result was inactive.

System in another assay: not listed separately
As to the kind of experiment: CCTE_Shafer_MEA_dev_per_network_spike_spike_percent: CCTE's Neural Network Formation Assay for Percent of Spikes in a Network Spike, Shafer Lab (AID 2284054). A digest of the protocol:
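Read-out: percent of spikes falling in a 0.05 s window at network-spike peak, from spontaneous MEA recordings on days 5, 7, 9 and 12; trapezoidal AUC; loss of signal versus DMSO. Rat cortical cultures, compound present throughout.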
As to `CSC(=O)c1cccc2nnsc12`, the molecule was classed as inactive.

Regarding `S=C(S)NCCNC(=S)S.[Mn+2].[S-]C([S-])=NCCN=C([S-])[S-].[Zn+2]`, the molecule was classed as inactive.

On to `Cc1nn(C)c(Oc2ccccc2)c1C=NOCc1ccc(C(=O)OC(C)(C)C)cc1`, for which the half-maximal activity concentration (AC50) is 2.38 nM (active).

Consider `C#CCOC(=O)[C@@H](C)Oc1ccc(Oc2ncc(Cl)cc2F)cc1`, for which the outcome was inactive.

On to `O=C(O)c1ccccc1`, for which the molecule was classed as inactive.

In the case of `Oc1ccc(C(c2ccc(O)cc2)C(Cl)(Cl)Cl)cc1`, the result was inactive.

`CCN(CC)C(=O)c1cccc(C)c1`: the molecule was classed as inactive.

As to `S=C([S-])NCCNC(=S)[S-].[Mn+2]`, the outcome was inactive.

In the case of `COCCO`, the molecule was classed as inactive.

Regarding `OB(O)O`, the call was inactive.

Turning to `CC1(C)C(C=C(Cl)Cl)C1C(=O)OCc1cccc(Oc2ccccc2)c1` (stereo not given), the AC50 was 22.2 µM (active) and 5.34 µM (active).

On to `CCCCC(CC)CN1C(=O)C2C3C=CC(C3)C2C1=O` (stereo not given), for which the outcome was inactive.

As for `CCCCOCCOCCOCc1cc2c(cc1CCC)OCO2`, the outcome was inactive.

With `CCCN(CCC)C(=O)SCC`, the result was inactive.

On to `CC(C)(c1ccc(O)cc1)c1ccc(O)cc1`, for which the AC50 is 6650 nM (active) and the molecule was called inactive.

A further assay concerns DIO3 (gene 1735). As to the kind of experiment: CCTE_GLTED_hDIO3: CCTE's human Deiodinase 3 (DIO3) Inhibition Assay, Great Lakes Toxicology and Ecology Division (GLTED) Lab (AID 2284055; active = hit-call score of the fitted dose curve at least 0.9, where 1 is the maximum;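 note: potency is for inhibition seen as loss of released iodide signal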). In outline:
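Steps: incubate adenovirus-produced hDIO3 with chemical for 3 hours; detect freed iodide via cerium-arsenic Sandell-Kolthoff colorimetry; compare with DMSO baseline.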
`S=C(S)NCCNC(=S)S.[Mn+2].[S-]C([S-])=NCCN=C([S-])[S-].[Zn+2]`: the concentration at half-maximal activity (AC50) was 43.6 µM (active).

For the molecule `CCCN(CCC)c1c([N+](=O)[O-])cc(C(F)(F)F)c(N)c1[N+](=O)[O-]`, the AC50 was 21.4 µM (active).

Regarding `Oc1ccc(C(c2ccc(O)cc2)C(Cl)(Cl)Cl)cc1`, the AC50 is 143 µM (active).

Consider `CC(=O)S[C@@H]1CC2=CC(=O)CC[C@]2(C)[C@H]2CC[C@@]3(C)[C@@H](CC[C@@]34CCC(=O)O4)[C@H]12`, for which the AC50 is 100 µM (active).

For `CC(C)CCCCCCc1ccc(O)cc1`, the concentration at half-maximal activity (AC50) was 18.8 µM (active).

Consider `CCOC(=O)C(C)Oc1ccc(Oc2nc3ccc(Cl)cc3o2)cc1` (stereo not given), for which the AC50 is 15.3 µM (active).

Consider `CCCCCOC(=O)COc1cc(N2C(=O)C3=C(CCCC3)C2=O)c(F)cc1Cl`, for which the AC50 is 100 µM (active).

System in a further assay: not listed separately
As to the kind of experiment: CCTE_Shafer_MEA_dev_LDH: CCTE's Lactate Dehydrogenase Assay for Cytotoxicity in the Neural Network Formation Assay, Shafer Lab (AID 2284068; active = hit-call score of the fitted dose curve at least 0.9, where 1 is the maximum;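 note: exposure for twelve days from plating with re-dosing on DIV 5 and 9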). A digest of the protocol: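 Developing rat cortical networks on MEA plates are exposed to compound for 12 days from plating. LDH activity is measured spectrophotometrically, with DMSO as baseline.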
Take `S=C(S)NCCNC(=S)S.[Mn+2].[S-]C([S-])=NCCN=C([S-])[S-].[Zn+2]`: the call was inactive.

As to `Cc1nn(C)c(Oc2ccccc2)c1C=NOCc1ccc(C(=O)OC(C)(C)C)cc1`, the AC50 was 2 nM (active).

For the molecule `C#CCOC(=O)[C@@H](C)Oc1ccc(Oc2ncc(Cl)cc2F)cc1`, the call was inactive.

In the case of `O=C(O)c1ccccc1`, the molecule was classed as inactive.

As to `Oc1ccc(C(c2ccc(O)cc2)C(Cl)(Cl)Cl)cc1`, the call was inactive.

For the molecule `S=C([S-])NCCNC(=S)[S-].[Mn+2]`, the result was inactive.

As for `COCCO`, the molecule was classed as inactive.

For the molecule `CC1(C)C(C=C(Cl)Cl)C1C(=O)OCc1cccc(Oc2ccccc2)c1` (stereo not given), the AC50 is 22.6 µM (active) and 9.58 µM (active).

As for `CCCCC(CC)CN1C(=O)C2C3C=CC(C3)C2C1=O` (stereo not given), the molecule was called inactive.

For `CCCCOCCOCCOCc1cc2c(cc1CCC)OCO2`, the concentration at half-maximal activity (AC50) is 15300 nM (active).

With `CCCN(CCC)C(=O)SCC`, the molecule was classed as inactive.

For the molecule `CC(C)(c1ccc(O)cc1)c1ccc(O)cc1`, the result was inactive.

System in another assay: not listed separately
As to the kind of experiment: CCTE_Shafer_MEA_acute_AB: CCTE's Alamar Blue Assay for Cytotoxicity in the Neural Acute Assay, Shafer Lab (AID 2284069; active = hit-call score of the fitted dose curve at least 0.9, where 1 is the maximum;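 note: active compounds lower the viability signal compared with DMSO wells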). In outline: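 Cytotoxicity endpoint for acute MEA exposures of primary rat cortical neurons on day 13 or 15. Resazurin reduction is read fluorescently at 544/590 nm, with DMSO as the negative-control baseline.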
Take `Cc1nn(C)c(Oc2ccccc2)c1C=NOCc1ccc(C(=O)OC(C)(C)C)cc1`: the result was inactive.

For `C#CCOC(=O)[C@@H](C)Oc1ccc(Oc2ncc(Cl)cc2F)cc1`, the molecule was classed as inactive.

On to `CCNc1nc(N)nc(Cl)n1`, for which the molecule was called inactive.

For the molecule `O=C(c1ccc(O)cc1O)c1ccc(O)cc1O`, the result was inactive.

On to `CC(C)(C)[C@@H](O)[C@@H](Cc1ccc(Cl)cc1)n1cncn1`, for which the molecule was called inactive.

For the molecule `O=C(O)c1ccccc1`, the result was inactive.

For `COC(=O)c1ccccc1C(=O)O`, the molecule was called inactive.

As to `CC(C)CCCCCCc1ccc(O)cc1`, the molecule was called inactive.

`OB(O)O`: the molecule was called inactive.

Turning to `O=C(c1ccccc1)C1CCCCC1`, the outcome was inactive.

Regarding `CCCCC(CC)CN1C(=O)C2C3C=CC(C3)C2C1=O` (stereo not given), the result was inactive.

Consider `C=CCOC(Cn1ccnc1)c1ccc(Cl)cc1Cl` (stereo not given), for which the outcome was inactive.

Regarding `N#CSCSc1nc2ccccc2s1`, the outcome was inactive.

In the case of `O=C(Nc1ccc([N+](=O)[O-])cc1Cl)c1cc(Cl)ccc1O`, the result was inactive.

In the case of `CC(C)(c1ccc(O)cc1)c1ccc(O)cc1`, the molecule was classed as inactive.

A word on the AC50: it is the midpoint of the concentration-response curve, whichever way the signal moves.
